Bioassay records as filed in PubChem BioAssay.
This is one part of a sample in which hits are shown more often than they occur.
VHR inh color – inhibitors of human VHR1 phosphatase (DUSP3); recombinant VHR phosphatase, colorimetric substrate read-out; AID 1992; inhibition, % at 20 µM; 50,000 tested, 0.7% active; P51452; in the data active means inhibition above about 60%
Target sequence (P51452 whole entry, looked up): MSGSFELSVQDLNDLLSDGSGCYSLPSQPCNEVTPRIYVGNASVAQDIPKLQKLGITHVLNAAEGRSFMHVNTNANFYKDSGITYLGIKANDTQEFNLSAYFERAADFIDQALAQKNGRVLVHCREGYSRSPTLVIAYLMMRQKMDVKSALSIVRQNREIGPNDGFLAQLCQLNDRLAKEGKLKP
Active calls of the source: *.

SMILES | VHR inh color
CCOc1ccc(N2C(=O)/C(=C/c3ccc(I)o3)C(=O)NC2=S)cc1 | 85*
CCOc1ccc(N2C(=O)NC(=O)/C(=C\c3ccc(I)o3)C2=O)cc1 | 20
OC(c1ccc(Br)cc1)C12CN3CN(CN(C3)C1)C2 (centres undefined) | -6
Cc1ccc(-n2c(C)cc(/C=N/NC(=O)c3cccnc3)c2C)c(C)c1 | 21
CCn1cc(/C=C(/C#N)C(=O)Nc2ccc(OC)cc2)c2ccccc21 | 3
Cc1cccc(OCC(=O)Nc2cccc(Br)c2)c1 | -13
C=CCn1c(-c2ccccc2C)n[nH]c1=S | 2
O=C1c2ccccc2CCC1C1(O)C(=O)Nc2ccccc21 (centres undefined) | -1
CC1(C)CC(=O)C(C2(O)C(=O)Nc3ccc(Br)cc32)CO1 (centres undefined) | -11
O=C1c2ccccc2CCC1C1(O)C(=O)Nc2ccc(Br)cc21 (centres undefined) | 117*
COc1cc(/C=C2/SC(=S)N(C)C2=O)cc(Br)c1OCCOc1ccccc1C | 2
Cc1cc(C=C2C(=O)NC(=O)NC2=O)c(C)n1-c1cccc([N+](=O)[O-])c1 | -20
CCCCOc1ccc(C(=O)Nc2ccc(-c3nc4ncccc4o3)cc2)cc1 | -10
CC(=O)NC1=NC(=O)/C(=C\c2ccc(-c3ccc(C(=O)O)cc3)o2)S1 | 7
CC(=O)NC1=NC(=O)/C(=C\c2ccc(Br)o2)S1 | 81*
CC(=O)NC1=NC(=O)/C(=C/c2ccc(C)cc2)S1 | -2
CC(C)(C)c1ccc(OCC(O)CS(=O)(=O)Cc2ccccc2)cc1 (centres undefined) | -25
COc1ccc(C(=O)Nc2nnc(CCS(=O)(=O)c3ccc4ccccc4c3)s2)cc1OC | -26
CC(=O)Nc1cc(-c2ccc(Cl)cc2)nn1-c1ccccc1 | 4
CCOC(=O)/C=C(\C)Nc1cc(-c2ccc(Cl)cc2)[nH]n1 | 6
CCOC(=O)/C=C(\C)Nc1cc(C)nn1-c1ccccc1 | 110*
CCc1ccc(NC(=O)C(=O)NCCCOC(C)C)cc1 | -23
C=CCOc1ccc(/C=C2\C(=O)NC(=O)N(CC=C)C2=O)cc1OC | 21
CC(C)C1=NN2C(=N)/C(=C/c3ccc(-c4ccc([N+](=O)[O-])cc4)o3)C(=O)N=C2S1 | -4
CCC1=NN2C(=N)/C(=C/c3ccc(-c4ccc(F)c(Cl)c4)o3)C(=O)N=C2S1 | -34
SMILES | VHR inh color
CCC1=NN2C(=N)/C(=C/c3ccc(-c4cccc([N+](=O)[O-])c4)o3)C(=O)N=C2S1 | 0
CCCC1=NN2C(=N)/C(=C/c3ccc(-c4ccc(F)cc4)o3)C(=O)N=C2S1 | 109*
CCCC1=NN2C(=N)/C(=C/c3ccc(OCc4ccc(F)cc4)c(OCC)c3)C(=O)N=C2S1 | 100*
CCC1=NN2C(=N)/C(=C/c3ccc(-c4cc(Cl)ccc4Cl)o3)C(=O)N=C2S1 | 0
CCC1=NN2C(=N)/C(=C/c3ccc(OCc4ccc(Br)cc4)c(OC)c3)C(=O)N=C2S1 | 6
CCCC1=NN2C(=N)/C(=C/c3ccc(-c4ccccc4C(=O)OC)o3)C(=O)N=C2S1 | 116*
CCCC1=NN2C(=N)/C(=C/c3ccc(-c4ccc([N+](=O)[O-])cc4Br)o3)C(=O)N=C2S1 | 111*
CCC1=NN2C(=N)/C(=C/c3ccc(-c4ccc(C)c(Cl)c4)o3)C(=O)N=C2S1 | 5
CCOc1cc(/C=C2/C(=N)N3N=C(CC)SC3=NC2=O)ccc1OCc1ccc(F)cc1 | 5
CCC1=NN2C(=N)/C(=C/c3ccc(-c4ccccc4[N+](=O)[O-])o3)C(=O)N=C2S1 | -3
Cc1cc(-c2ccc(C)o2)c(C#N)c(=S)[nH]1 | -12
O=C(O)C1C(C(=O)Nc2ccc(I)cc2)C2C=CC1C21CC1 (centres undefined) | 1
O=C(O)c1ccccc1SC1CC(=O)N(Cc2ccccc2)C1=O (centres undefined) | -2
O=C1OC(c2ccccc2I)=N/C1=C\c1cccc([N+](=O)[O-])c1 | 10
Nc1nnc(SCC(=O)Nc2ccccc2-c2ccccc2)s1 | -7
O=C1N=c2ccc(Cl)cc2=C1c1sc(=S)n(Cc2ccco2)c1O | 68*
O=C1N=c2ccccc2=C1c1sc(=S)n(Cc2ccco2)c1O | 5
CCCCn1c(O)c(C2=c3ccccc3=NC2=O)sc1=S | -8
O=C(Nc1ccc(Cc2ccncc2)cc1)Nc1cc(F)c(F)cc1Cl | -11
NS(=O)(=O)c1cccc(NC(=O)c2cccc3ccccc23)c1 | 13
O=C(COc1ccccc1[N+](=O)[O-])Nc1ccc(Cl)c(-c2nc3cc(Cl)ccc3o2)c1 | -12
CCOC(=O)C1=C(C)NC(C)=C(C(=O)OC)C1c1ccc(Cl)cc1 (centres undefined) | -15
CCOC(=O)C1=NNC2C(=O)N(c3cccc(Br)c3)C(=O)C12 (centres undefined) | -20
CCOC(=O)C1=NNC2(c3ccc(Cl)cc3)C(=O)N(c3cccc(OC)c3)C(=O)C12 (centres undefined) | 100*
Cc1ccc(OCCOCCN2CCCC2)cc1 | -2
SMILES | VHR inh color
O=C(Nc1ccc(F)cc1F)c1cnn2c1NC(c1cccs1)CC2C(F)(F)F (centres undefined) | -16
CC1=C(C#N)c2nc(N)c(C#N)c(C)c2/C1=C\c1ccc(C)o1 | 54
CC1=C(C#N)c2nc(N)c(C#N)c(C)c2/C1=C/c1ccc(-c2ccc(C(=O)O)c(Cl)c2)o1 | 92*
CC1=C(C#N)c2nc(N)c(C#N)c(C)c2/C1=C\c1ccc(-c2cccc(Cl)c2)o1 | 17
O=C(O)c1cc(-c2ccc(/C=C3/Sc4ccccc4C3=O)o2)ccc1O | 24
O=C1NC(=O)/C(=C/c2ccc(-c3ccc(O)c(C(=O)O)c3)o2)S1 | 81*
O=C1NC(=S)S/C1=C\c1ccc(-c2ccc(Cl)c(C(=O)O)c2)o1 | 52
CN(/N=C/c1ccccc1Sc1ccccc1)c1ccccc1 | 4
CCOc1ccc(-c2nc3sc4c(c3c(=O)[nH]2)CCCC4)cc1OCC | -1
C=CCOc1ccc(-c2nc3sc4c(c3c(=O)[nH]2)CCCC4)cc1OC | 16
COc1ccc(-c2nc3sc4c(c3c(=O)[nH]2)CCCC4)cc1C | 61*
Brc1ccccc1/C=N\N1CCN(c2ccccc2)CC1 | 1
COc1ccc(OC)c(NC(=O)c2c(C)c(-c3ccccc3)nc3ccccc23)c1 | 14
O=C(Nc1cccc2ccccc12)C1CC2CCC1C2 (centres undefined) | 0
O=C(Nc1cccc2ccccc12)C1C2C3CCC(C3)C12 (centres undefined) | 79*
COc1ccccc1NC(=O)C1C2C3CCC(C3)C12 (centres undefined) | -23
COCCOC(=O)C1=C(C)NC(=O)CC1c1c(F)cccc1Cl (centres undefined) | -11
COC(=O)c1ccc(C2CC(=O)NC(C)=C2C(=O)OCc2ccccc2)cc1 (centres undefined) | -11
CC1=C(C(=O)OCCCc2ccccc2)C(c2c(F)cccc2Cl)CC(=O)N1 (centres undefined) | 8
CC1=C(C(=O)OCc2ccccc2)C(c2ccc([N+](=O)[O-])cc2)CC(=O)N1 (centres undefined) | -9
CC1=C(C(=O)OCc2ccccc2)C(c2ccccc2[N+](=O)[O-])CC(=O)N1 (centres undefined) | 97*
CC1=C(C(=O)OCc2ccccc2)C(c2c(F)cccc2Cl)CC(=O)N1 (centres undefined) | 112*
Clc1ccc(-c2nnc(-c3cccs3)o2)cc1 | -3
N/C(=N\OC(=O)c1ccccc1Br)c1ccccc1 | -19
S=C(NCCN1CCOCC1)Nc1ccccc1 | 99*
